Reference: PubChem BioAssay (NCATS)
Results filed as inconclusive are left out. Activity calls are given as the source filed them. Unless noted, the call rests on the fitted dose curve; in most records, active means well fitted curve in the direction sought with a large enough effect in the repeat runs; inconclusive means weak or mixed curves; inactive means no such curve, though single readings can be large; an effect the other way counts as inactive or inconclusive.

What was measured:
[1] = target: Cytochrome P450 2C9 (Homo sapiens) (UniProt P11712); test: Cytochrome P450 family 2 subfamily C member 9 (CYP2C9) small molecule antagonists: luciferase biochemical (cell-free) qHTS assay (AID 1645842); further: nearly all actives have a fitted effect of over 55% in size; further: potency means the concentration at half of the fitted maximal effect; on activity change, negative = inhibition: on the % scale 0 is the no-effect control and ±100 the full control effect
Sequence of Cytochrome P450 2C9 (Homo sapiens) (P11712 whole entry, looked up): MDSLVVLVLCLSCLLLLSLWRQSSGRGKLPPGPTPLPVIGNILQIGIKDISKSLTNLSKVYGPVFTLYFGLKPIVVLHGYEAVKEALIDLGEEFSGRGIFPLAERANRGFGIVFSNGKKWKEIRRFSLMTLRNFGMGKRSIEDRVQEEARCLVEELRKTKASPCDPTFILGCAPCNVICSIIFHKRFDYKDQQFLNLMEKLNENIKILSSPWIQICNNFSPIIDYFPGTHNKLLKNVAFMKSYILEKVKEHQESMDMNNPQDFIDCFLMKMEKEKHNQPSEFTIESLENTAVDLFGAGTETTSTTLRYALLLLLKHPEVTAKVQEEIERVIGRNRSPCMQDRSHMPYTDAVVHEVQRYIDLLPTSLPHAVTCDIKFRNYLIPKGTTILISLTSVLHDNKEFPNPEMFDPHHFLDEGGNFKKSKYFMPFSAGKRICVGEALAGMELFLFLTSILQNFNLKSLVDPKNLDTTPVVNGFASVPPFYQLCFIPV
In short: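 P450-Glo CYP2C9 system: proluciferin substrate with enzyme in mix containing 0.4% BSA, 10 min at room temperature, then NADPH regeneration solution added and incubated 1 h at 37C. Detection reagent stopped reaction; luminescence read after 20 min as RLU.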

[2] = target: Catechol O-methyltransferase (Homo sapiens) (UniProt P21964); test: Confirmatory Screen for Target Class Profiling of Small Molecule Inhibitors of Methyltransferases (AID 1745852; calls by dose curve; further: potency means the concentration at half of the fitted maximal effect; on activity change, negative = inhibition: on the % scale 0 is the no-effect control and ±100 the full control effect); conditions: MTase-Glo luminescence, SAH detection, recombinant enzyme; measured here: COMT max response; stronger effect = lower value
Sequence of Catechol O-methyltransferase (Homo sapiens) (P21964 whole entry, looked up): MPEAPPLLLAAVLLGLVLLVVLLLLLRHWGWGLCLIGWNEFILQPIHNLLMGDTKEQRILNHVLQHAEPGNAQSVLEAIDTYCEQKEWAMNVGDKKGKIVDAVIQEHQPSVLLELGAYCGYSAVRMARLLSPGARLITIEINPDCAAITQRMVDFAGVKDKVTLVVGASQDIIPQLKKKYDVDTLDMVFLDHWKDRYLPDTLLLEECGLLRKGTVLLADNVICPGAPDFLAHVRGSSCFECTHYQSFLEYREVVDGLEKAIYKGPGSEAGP

[3] = target: Guanidinoacetate N-methyltransferase (Homo sapiens) (UniProt Q14353); test: as above; conditions: activity change, negative = inhibition: at 57.3 µM (top of the series) unless noted
[4] = target: Nicotinamide N-methyltransferase (Homo sapiens) (UniProt P40261); test: as above; conditions: MTase-Glo luminescence, SAH detection, recombinant enzyme; measured here: NNMT max response; stronger effect = lower value
Sequence of Nicotinamide N-methyltransferase (Homo sapiens) (P40261 whole entry, looked up): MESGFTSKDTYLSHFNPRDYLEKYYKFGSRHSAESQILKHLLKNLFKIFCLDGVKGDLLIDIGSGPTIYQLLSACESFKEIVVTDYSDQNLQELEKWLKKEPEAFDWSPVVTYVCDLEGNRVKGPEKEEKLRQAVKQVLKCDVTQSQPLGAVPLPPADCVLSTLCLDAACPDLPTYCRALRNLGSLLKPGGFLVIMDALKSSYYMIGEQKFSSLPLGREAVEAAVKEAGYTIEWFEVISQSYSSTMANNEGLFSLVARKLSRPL

[5] = target: Phenylethanolamine N-methyltransferase (Homo sapiens) (UniProt P11086); test: as above; conditions: MTase-Glo luminescence, SAH detection, recombinant enzyme; measured here: PNMT max response; stronger effect = lower value
Sequence of Phenylethanolamine N-methyltransferase (Homo sapiens) (P11086 whole entry, looked up, the tested form may be a part): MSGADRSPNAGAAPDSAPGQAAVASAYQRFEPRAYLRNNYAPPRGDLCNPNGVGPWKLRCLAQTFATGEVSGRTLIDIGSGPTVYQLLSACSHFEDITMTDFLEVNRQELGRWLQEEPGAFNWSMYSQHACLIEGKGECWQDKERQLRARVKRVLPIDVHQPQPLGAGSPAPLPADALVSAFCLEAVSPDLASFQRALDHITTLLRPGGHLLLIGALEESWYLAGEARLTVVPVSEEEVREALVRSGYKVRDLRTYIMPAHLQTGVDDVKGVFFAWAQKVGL

[6] = Primary qHTS for inhibitors of nuclear receptor binding SET domain protein 2 (NSD2) in an RCH-ACV wild type WT cells (2C) (AID 1645877; active means well fitted curve in the direction sought with a large enough effect; an effect the other way counts as inactive or inconclusive; further: nearly all actives have a fitted effect of over 70% in size; further: potency means the concentration at half of the fitted maximal effect)
[7] = target: N-terminal Xaa-Pro-Lys N-methyltransferase 1 (Homo sapiens) (UniProt Q9BV86); test: Confirmatory qHTS for Inhibitors of N-terminal methyltransferase 1 (NTMT1): MTaseGlo Assay (AID 1645874; active means well fitted curve in the direction sought with a large enough effect; an effect the other way counts as inactive or inconclusive;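 further: luminescence from SAH made as NTMT1 methylates SPKRIA peptide using SAM; 0% = DMSO control and -100% = no-enzyme control; nearly all actives have a fitted effect of over 65% in size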)
Sequence of N-terminal Xaa-Pro-Lys N-methyltransferase 1 (Homo sapiens) (Q9BV86 whole entry, looked up): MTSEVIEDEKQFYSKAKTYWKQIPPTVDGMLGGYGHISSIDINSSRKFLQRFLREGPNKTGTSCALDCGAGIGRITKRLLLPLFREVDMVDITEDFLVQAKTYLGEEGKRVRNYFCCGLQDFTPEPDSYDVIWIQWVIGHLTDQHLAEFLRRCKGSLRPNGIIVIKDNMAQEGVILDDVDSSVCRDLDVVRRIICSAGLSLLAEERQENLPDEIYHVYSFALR
In short: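 Room-temperature NTMT1 reaction, 30 min, with 100 uM SAM and 1 uM SPKRIA substrate; enzyme 125 nM. Read-out: MTase-Glo luminescence, normalized to no-enzyme and DMSO controls.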

[8] = Primary qHTS for inhibitors of nuclear receptor binding SET domain protein 2 (NSD2) in an isogenic RCH-ACV NSD2 p.E1099K mutant (9B) (AID 1645876; active means well fitted curve in the direction sought with a large enough effect; an effect the other way counts as inactive or inconclusive; further: potency means the concentration at half of the fitted maximal effect; nearly all actives have a fitted effect of over 70% in size)
[9] = NCATS anti-infectives library activity on HEK293 viability as a counter-qHTS vs the C. elegans viability qHTS (AID 1745854; active means well fitted curve in the direction sought with a large enough effect; an effect the other way counts as inactive or inconclusive;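 further: HEK293 cells exposed to compounds for 24 hr before the viability read; on the % scale 0 is the no-effect control and ±100 the full control effect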)
In short: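 Counter-screen for cytotoxicity: HEK293, 24 hr, 37C, compounds up to 41.7 uM final (a dilution series, 1:5). Readout CellTiter-Glo luminescence, 10 min RT. Digitonin control, […] uM final.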

[10] = NCATS anti-infectives library activity on the primary C. elegans qHTS viability assay (AID 1745855; calls by dose curve)
In short: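 GFP read-out by 488 nm laser cytometry at day 0, 3 and 7, gated on object perimeter, area and peak intensity, scored viability of PE254-GFP-FLuc worms exposed to compound in S medium with bacterial capsules at 21 °C.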

Papain (Carica papaya) = Papain (Carica papaya) (UniProt P00784); test: Primary qHTS assay for inhibitors of the protease papain (AID 1645873; active means well fitted curve in the direction sought with a large enough effect; an effect the other way counts as inactive or inconclusive;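 further: papain turnover of Z-FR-AMC read as the AMC fluorescence gain over 10 min; on the % scale 0 is the no-effect control and ±100 the full control effect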)
Sequence of Papain (Carica papaya) (P00784 whole entry, looked up): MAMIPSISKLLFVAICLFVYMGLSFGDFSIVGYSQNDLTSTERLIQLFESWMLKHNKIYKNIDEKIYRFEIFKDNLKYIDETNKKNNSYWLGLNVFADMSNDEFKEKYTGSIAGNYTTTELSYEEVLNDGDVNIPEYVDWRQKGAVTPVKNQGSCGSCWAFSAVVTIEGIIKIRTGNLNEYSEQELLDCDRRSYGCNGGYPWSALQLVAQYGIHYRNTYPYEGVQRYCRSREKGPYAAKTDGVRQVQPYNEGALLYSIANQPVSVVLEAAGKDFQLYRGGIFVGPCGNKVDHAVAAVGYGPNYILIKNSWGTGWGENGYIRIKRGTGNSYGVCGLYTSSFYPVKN

With `O=S(=O)(Nc1cc(Cl)c(Oc2cnc3ccccc3c2)c(Cl)c1)c1ccc(Cl)cc1Cl` the Potency [1] was 3.01 µM (active), the activity [2] was -8.48% and the Potency [3] was 34.1 µM (active). It also gave an activity [4] of -47.5% and an activity [5] of -24%.
In the case of `CC(C)c1cc(-c2ccc(F)c3ccccc23)nc(N)n1`, the Potency [1] is reported as 4.25 µM (active) and the Potency [6] is reported as “inactive”.
In the case of `CC[C@@H](C)Nc1cc(C(=O)NC2CC3CC[C@@H](C2)N3c2ccc(C(=O)C3CC3)cn2)c(C)cc1C(N)=O` (some centres undefined), the Potency [7] is reported as “inactive”, the Potency [8] is reported as 0.0742 µM (active) and the Potency [6] is reported as 0.105 µM (active).
In the case of `CCCCNc1ncc2c(-c3ccc(S(=O)(=O)N4CCOCC4)cc3)nn(C3CCC(O)CC3)c2n1` (centres undefined), the Potency [1] is reported as 9.52 µM (active) and the Potency [6] is reported as 1.03 µM (active).
For `CCCc1ccc(OCC(=O)N(Cc2nc(-c3cccnc3)no2)C(C)C)cc1`, the Potency [1] was 2.13 µM (active), the outcome [9] was “inactive” and the Potency [10] was “inactive”.
For `COc1nc2ccc(Br)cc2cc1[C@@H](c1ccccc1)[C@@](O)(CCN(C)C)c1cccc2ccccc12`, the Potency [1] was 3.79 µM (active) and the Potency [6] was 14.5 µM (active).
In the case of `CS(=O)(=O)Nc1ccc2oc3c(OC(F)F)ccc(C(=O)Nc4c(Cl)cncc4Cl)c3c2c1`, the Potency [1] is reported as 3.38 µM (active), the activity [2] is reported as -3.19% and the activity change, negative = inhibition [3] is reported as -1.02%. It also gave an activity [4] of -19.3% and an activity [5] of -4.54%.
For `C[C@H]1CO[C@@H]2Cn3cc(C(=O)NCc4ccc(F)cc4F)c(=O)c(O)c3C(=O)N12`, the Potency [1] was “inactive” and the outcome [9] was “inactive”.
With `N#C/C(=C1\Nc2ccccc2S1)c1ccnc(NCCc2cccnc2)n1` the Potency [1] was 0.239 µM (active), the activity [2] was -23.6% and the Potency [3] was 15.2 µM (active). For the same molecule, the activity [4] was -43.4% and the activity [5] was -21.8%.
For `O=C(Cc1c(F)cccc1F)Nc1cc(OCc2ccc(Cl)cc2)ccn1`, the Potency [7] was “inactive” and the Potency [8] was 18.3 µM (active).
For `NCCCC(=O)O`, the outcome (Papain (Carica papaya)) was “inactive”.
For `CCC[C@@]1(CCc2ccccc2)CC(O)=C([C@H](CC)c2cccc(NS(=O)(=O)c3ccc(C(F)(F)F)cn3)c2)C(=O)O1`, the Potency [1] was 26.8 µM (active) and the outcome [9] was “inactive”.
In the case of `CCOC(=O)N1CCC(CN(Cc2ccc(Cl)cc2)Cc2ccc([N+](=O)[O-])s2)C1` (centres undefined), the Potency [1] is reported as 4.25 µM (active), the Potency [6] is reported as 20.5 µM (active) and the activity [2] is reported as -21.2%. It also gave an activity change, negative = inhibition [3] of 1.91%, an activity [4] of -5.08% and an activity [5] of -5.01%.
With `Cn1cc(-c2ccc3c(c2)CCN3C(=O)Cc2cccc(C(F)(F)F)c2)c2c(N)ncnc21` the Potency [1] was 12 µM (active) and the Potency [6] was “inactive”.
For `CC(C)(O)c1ccc2c(c1)ncn2-c1cccc(-c2ccccc2C#N)c1`, the Potency [1] was 2.13 µM (active), the activity [2] was -35.9% and the Potency [3] was 27.1 µM (active). The activity [4] was -41.8% and the activity [5] was -37.6%.
With `Cc1cc(C)nc(SCC(=O)Nc2ncc(Cc3cccc4ccccc34)s2)n1` the Potency [1] was 10.7 µM (active) and the Potency [6] was “inactive”.
With `S=C(c1ccc(-c2ccc(Cl)c(Cl)c2)o1)N1CCCCC1` the Potency [1] was 3.38 µM (active) and the Potency [6] was “inactive”.
For `O=C(c1ccc(Cl)cc1)N1CCN(c2ccnc3cc(Cl)ccc23)CC1`, the Potency [1] was 8.49 µM (active), the activity [2] was -6.44% and the activity change, negative = inhibition [3] was -4.09%. For the same molecule, the activity [4] was -41.3% and the activity [5] was -10.9%.
In the case of `NC(N)=NC(=O)c1cnn(-c2cccc3ncccc23)c1C1CC1`, the Potency [1] is reported as “inactive”, the activity [2] is reported as -9.86% and the activity change, negative = inhibition [3] is reported as -8.74%. For the same molecule, the activity [4] was -53.6% and the activity [5] was -5.56%.
For `O=C(NCC1(c2nc(-c3ccccc3)cs2)CCOCC1)c1cccc(-c2noc(C(F)(F)F)n2)c1`, the Potency [1] was 3.01 µM (active), the Potency [6] was 25.8 µM (active) and the outcome [9] was “inactive”.
With `O=S1(=O)CCN(Cc2cc(NCC3CCOCC3)c3[nH]c(-c4ccccc4)cc3c2)CC1` the Potency [1] was 3.38 µM (active), the Potency [6] was 10.3 µM (active) and the activity [2] was -4.1%. For the same molecule, the activity change, negative = inhibition [3] was -1.81%, the activity [4] was -6.86% and the activity [5] was -4.93%.
In the case of `O=C(Nc1ccc(C(F)(F)F)cn1)N1CCN(c2ncccc2C(F)(F)F)CC1`, the Potency [1] is reported as 3.01 µM (active), the activity [2] is reported as -1.28% and the activity change, negative = inhibition [3] is reported as 0%. The activity [4] was -0.919% and the activity [5] was -60.8%.
For `CCCc1cc2c(N3CCN(C4=NCC(C)(C)S4)CC3)ncnc2s1`, the Potency [1] was “inactive”, the activity [2] was -3.43% and the activity change, negative = inhibition [3] was 1.29%. The activity [4] was -77.1% and the activity [5] was -5.27%.
With `O=C(NCCCc1ccccc1)C1CCC(CNS(=O)(=O)c2cccc3nsnc23)CC1` (centres undefined) the Potency [1] was 9.52 µM (active) and the Potency [6] was 11.5 µM (active).
With `CC(F)(F)CN1CCOc2c(nn(-c3ccccc3Cl)c2-c2ccc(Cl)cc2)C1=O` the Potency [1] was 13.5 µM (active), the Potency [6] was 18.3 µM (active) and the activity [2] was -4.22%. For the same molecule, the activity change, negative = inhibition [3] was 0.516%, the activity [4] was -32.3% and the activity [5] was -3.99%.
For `CN(C)[C@@H]1CCc2[nH]c3ccc(NC(=O)c4ccc(F)cc4)cc3c2C1`, the Potency [1] was “inactive”, the activity [2] was 0.841% and the activity change, negative = inhibition [3] was 0%. It also gave an activity [4] of 0.33% and an activity [5] of -1.89%.
In the case of `COc1c(C(C)C)c(O)c(O)c2c1C(OC)[C@H]1OC(=O)[C@@]23CCCC(C)(C)[C@H]13` (some centres undefined), the Potency [7] is reported as “inactive”.
In the case of `Cc1cc2c(N3CCCC3)nc(N3CCCC3)nc2n1C`, the Potency [1] is reported as 15.1 µM (active), the activity [2] is reported as -23.9% and the Potency [3] is reported as 24.1 µM (active). The activity [4] was -27.1% and the activity [5] was -17.6%.
